In PubChem BioAssay (EPA / NIEHS):
Calls of active or inactive are those of the source. Rule for the calls: active = hit-call score of the fitted dose curve at least 0.9, where 1 is the maximum; inactive = score below 0.9.

Tests used:
[1] = BSK_CASM3C_SRB: Viability Assessment in the BioMAP Diversity Plus: CASM3C Assay (AID 2283050); details: primary human coronary artery smooth muscle cells;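 note: cells exposed to compound for 24 h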
[2] = read-out: Thrombomodulin, THBD (gene 7056); test: BSK_CASM3C_Thrombomodulin: BioMAP Diversity Plus: CASM3C Assay for Thrombomodulin Biomarker Activity (AID 2283051); details: primary human coronary artery smooth muscle cells; actives raise or lower the signal;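 note: thrombomodulin protein level measured by ELISA 24 h after dosing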
[3] = read-out: Tissue Factor, F3 (gene 2152); test: BSK_CASM3C_TissueFactor: BioMAP Diversity Plus: CASM3C Assay for Tissue Factor Biomarker Activity (AID 2283052); details: primary human coronary artery smooth muscle cells; actives raise or lower the signal;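 note: cell surface tissue factor protein level read by ELISA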
[4] = read-out: Interferon-gamma inducible Protein 10 (IP10), CXCL10 (gene 3627); test: BSK_hDFCGF_IP10: BioMAP Diversity Plus: hDFCGF Assay for Interferon-gamma inducible Protein 10 (IP10) Biomarker Activity (AID 2283053); details: primary human foreskin fibroblasts; actives raise or lower the signal
Summary of the method: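 ELISA quantification of IP-10 after a 24 h chemical exposure of human dermal foreskin fibroblast primary cultures. Both increases and decreases versus DMSO fitted.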

[5] = read-out: Urokinase-type plasminogen activator receptor (uPAR), PLAUR (gene 5329); test: BSK_CASM3C_uPAR: BioMAP Diversity Plus: CASM3C Assay for Urokinase-type plasminogen activator receptor (uPAR) Biomarker Activity (AID 2283054); details: primary human coronary artery smooth muscle cells; actives raise or lower the signal;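 note: cell-surface uPAR protein level quantified by ELISA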
[6] = read-out: Vascular cell adhesion molecule 1 (VCAM1), VCAM1 (gene 7412); test: BSK_CASM3C_VCAM1: BioMAP Diversity Plus: CASM3C Assay for Vascular cell adhesion molecule 1 (VCAM1) Biomarker Activity (AID 2283055); details: primary human coronary artery smooth muscle cells; actives raise or lower the signal;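 note: VCAM-1 protein level quantified by ELISA on the cells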
[7] = read-out: Collagen III, COL3A1 (gene 1281); test: BSK_hDFCGF_CollagenIII: BioMAP Diversity Plus: hDFCGF Assay for Collagen III Biomarker Activity (AID 2283056); details: primary human foreskin fibroblasts; actives raise or lower the signal
Summary of the method: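 Cells: human foreskin fibroblasts, primary. Dosing followed by 24 h incubation, then ELISA for collagen III. Both increases and decreases scored relative to DMSO.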

[8] = read-out: Epidermal growth factor receptor (EGFR), EGFR (gene 1956); test: BSK_hDFCGF_EGFR: BioMAP Diversity Plus: hDFCGF Assay for Epidermal growth factor receptor (EGFR) Biomarker Activity (AID 2283057); details: primary human foreskin fibroblasts; actives raise or lower the signal
Summary of the method: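 EGFR levels by ELISA in human dermal fibroblast cultures, 24 h post-treatment, fitted bidirectionally versus DMSO. Parallel wells stained with sulforhodamine B to detect overt cytotoxicity.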

[9] = read-out: Interleukin-8 (IL8), CXCL8 (gene 3576); test: BSK_hDFCGF_IL8: BioMAP Diversity Plus: hDFCGF Assay for Interleukin-8 (IL8) Biomarker Activity (AID 2283058); details: primary human foreskin fibroblasts; actives raise or lower the signal
Summary of the method: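 IL-8 levels from compound-treated primary human fibroblasts were read by ELISA at 24 h, with DMSO serving as baseline for bidirectional fitting.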

[10] = BSK_hDFCGF_Proliferation: Cell Proliferation Assessment in the BioMAP Diversity Plus: hDFCGF Assay (AID 2283059); details: primary human foreskin fibroblasts;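 note: curves fitted for both rise and fall of signal versus DMSO baseline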
Summary of the method: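 This proliferation readout used SRB total-protein staining of human foreskin fibroblasts […], normalized to DMSO with bidirectional curve fitting.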

[11] = read-out: Macrophage colony-stimulating factor (MCSF), CSF1 (gene 1435); test: BSK_hDFCGF_MCSF: BioMAP Diversity Plus: hDFCGF Assay for Macrophage colony-stimulating factor (MCSF) Biomarker Activity (AID 2283060); details: primary human foreskin fibroblasts; actives raise or lower the signal
Summary of the method: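 M-CSF levels, determined by ELISA, are taken at 24 h after dosing human skin fibroblasts. Responses in either direction are fitted with DMSO serving as the baseline.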

[12] = BSK_hDFCGF_SRB: Viability Assessment in the BioMAP Diversity Plus: hDFCGF Assay (AID 2283061); details: primary human foreskin fibroblasts;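 note: cells exposed to compound for 24 h before the read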
Summary of the method: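 Cells were dosed with test chemical, cultured 24 h, fixed with 10% TCA, then stained with 0.1% SRB and read at 560 nm. The fibroblasts were human foreskin primary cells, and DMSO served as baseline.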

[13] = read-out: TIMP metallopeptidase inhibitor 1 (TIMP1), TIMP1 (gene 7076); test: BSK_hDFCGF_TIMP1: BioMAP Diversity Plus: hDFCGF Assay for TIMP metallopeptidase inhibitor 1 (TIMP1) Biomarker Activity (AID 2283062); details: primary human foreskin fibroblasts; actives raise or lower the signal
Summary of the method: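 Fibroblasts from human foreskin are treated with test chemical and harvested at 24 h. TIMP-1 is quantified by ELISA, and gain or loss of signal is scored against DMSO.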

[14] = read-out: Monokine induced gamma interferon (MIG), CXCL9 (gene 4283); test: BSK_hDFCGF_MIG: BioMAP Diversity Plus: hDFCGF Assay for Monokine induced gamma interferon (MIG) Biomarker Activity (AID 2283063); details: primary human foreskin fibroblasts; actives raise or lower the signal
Summary of the method: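 MIG signal, determined by ELISA, reflects 24 h chemical exposure of human skin primary fibroblasts. DMSO serves as negative control and baseline.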

[15] = read-out: Matrix Metallopeptidase 1 (MMP1), MMP1 (gene 4312); test: BSK_hDFCGF_MMP1: BioMAP Diversity Plus: hDFCGF Assay for Matrix Metallopeptidase 1 (MMP1) Biomarker Activity (AID 2283064); details: primary human foreskin fibroblasts; actives raise or lower the signal
Summary of the method: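 Human foreskin fibroblasts exposed to chemical for 24 h; MMP1 detected by ELISA, with DMSO as baseline for bidirectional fitting.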

[16] = read-out: Vascular cell adhesion molecule 1 (VCAM1), VCAM1 (gene 7412); test: BSK_hDFCGF_VCAM1: BioMAP Diversity Plus: hDFCGF Assay for Vascular cell adhesion molecule 1 (VCAM1) Biomarker Activity (AID 2283065); details: primary human foreskin fibroblasts; actives raise or lower the signal
Summary of the method: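 Cells are dosed, cultured for 24 h, then VCAM-1 is quantified by ELISA; signal increases and decreases are both fitted relative to DMSO.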

[17] = read-out: Plasminogen activator inhibitor-1 (PAI1), SERPINE1 (gene 5054); test: BSK_hDFCGF_PAI1: BioMAP Diversity Plus: hDFCGF Assay for Plasminogen activator inhibitor-1 (PAI1) Biomarker Activity (AID 2283066); details: primary human foreskin fibroblasts; actives raise or lower the signal
Summary of the method: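 PAI-1 levels in human dermal foreskin fibroblasts were quantified by ELISA 24 h after dosing, with gain or loss analysed against DMSO. Overt cytotoxicity was checked by sulforhodamine B total-protein staining in parallel cultures.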

[18] = read-out: Intercellular Adhesion Molecule 1 (ICAM1), ICAM1 (gene 3383); test: BSK_KF3CT_ICAM1: BioMAP Diversity Plus: KF3CT Assay for Intercellular Adhesion Molecule 1 (ICAM1) Biomarker Activity (AID 2283067); details: primary human keratinocytes with fibroblasts; actives raise or lower the signal
Summary of the method: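 Dose the keratinocyte/fibroblast co-culture, wait 24 h, measure ICAM-1 by ELISA, then fit increases or decreases against DMSO. Cytotoxicity is checked in parallel cultures by SRB total-protein staining.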

[19] = read-out: Interferon-gamma inducible Protein 10 (IP10), CXCL10 (gene 3627); test: BSK_KF3CT_IP10: BioMAP Diversity Plus: KF3CT Assay for Interferon-gamma inducible Protein 10 (IP10) Biomarker Activity (AID 2283068); details: primary human keratinocytes with fibroblasts; actives raise or lower the signal
Summary of the method: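 Signal is secreted/surface IP-10 by ELISA in a human primary skin co-culture of keratinocytes and foreskin fibroblasts, taken 24 h post-dosing; DMSO served as negative control.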

[20] = BSK_KF3CT_SRB: Viability Assessment in the BioMAP Diversity Plus: KF3CT Assay (AID 2283069); details: primary human keratinocytes with fibroblasts;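 note: fitted for both signal gain and loss against DMSO baseline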
Summary of the method: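 Overt cytotoxicity is assessed as total protein by sulforhodamine B staining in parallel human skin co-cultures at 24 h after dosing. DMSO serves as negative control and baseline.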

Measured: AC50

Nc1ccc(Cl)cc1
active: [10] 7.71 µM
inactive: [1] | [2] | [3] | [4] | [5] | [6] | [7] | [8] | [9] | [11] | [12] | [13] | [14] | [15] | [16] | [17] | [18] | [19] | [20]

COCCOCCO
inactive: [1] | [2] | [3] | [4] | [5] | [6] | [7] | [8] | [9] | [10] | [11] | [12] | [13] | [14] | [15] | [17] | [18] | [19]

CCOP(=S)(OCC)SCn1nnc2ccccc2c1=O
inactive: [1] | [2] | [3] | [4] | [5] | [6] | [7] | [8] | [9] | [10] | [12] | [13] | [14] | [15] | [16] | [17] | [18] | [19] | [20]
active: [11] 20 µM

Nc1ccc2ccccc2c1
active: [2] 12.5 µM
inactive: [1] | [3] | [4] | [5] | [6] | [7] | [8] | [9] | [10] | [11] | [12] | [13] | [14] | [15] | [16] | [17] | [18] | [19] | [20]

Cc1ccc(O)cc1C
inactive: [1] | [2] | [3] | [4] | [5] | [6] | [7] | [8] | [9] | [10] | [11] | [12] | [13] | [14] | [15] | [16] | [17] | [18] | [19] | [20]

O=C(O)C(F)(F)OC(F)(F)C(F)(F)OC(F)(F)F
inactive: [1] | [2] | [3] | [4] | [5] | [6] | [7] | [8] | [9] | [10] | [11] | [12] | [13] | [14] | [15] | [17] | [18] | [19]
